Assay results published in ChEMBL document CHEMBL3433997, “St. Jude Leishmania screening dataset” (2016).

Key:
Type in all cases: functional
[1] = molecular target: Solute carrier family 2, facilitated glucose transporter member 1 (Homo sapiens) (UniProt P11166); assay: ST_JUDE_LEISH: Cytotoxicity at 2uM final concentration against transgenic Leishmania Mexicana promastigotes LmGLUT1 that are glucose transport deficient and complemented with the human glucose transporter GLUT1. Activity is measured by DNA content using SYBR green in vitro
[2] = molecular target: Hexose transporter 1 (Plasmodium falciparum) (UniProt O97467); assay: ST_JUDE_LEISH: Cytotoxicity at 2uM final concentration against transgenic Leishmania Mexicana promastigotes LmPfHT that are glucose transport deficient and complemented with the Plasmodium falciparum hexose transporter. Activity is measured by DNA content using SYBR green in vitro
[3] = molecular target: Glucose transporter (Leishmania mexicana) (UniProt O61059); assay: ST_JUDE_LEISH: Cytotoxicity at 2uM final concentration against transgenic Leishmania Mexicana promastigotes LmGT2 that are glucose transport deficient and complemented with the L. Mexicana glucose transporter 2. Activity is measured by DNA content using SYBR green in vitro

Sequence of Solute carrier family 2, facilitated glucose transporter member 1 (Homo sapiens) (P11166 whole entry): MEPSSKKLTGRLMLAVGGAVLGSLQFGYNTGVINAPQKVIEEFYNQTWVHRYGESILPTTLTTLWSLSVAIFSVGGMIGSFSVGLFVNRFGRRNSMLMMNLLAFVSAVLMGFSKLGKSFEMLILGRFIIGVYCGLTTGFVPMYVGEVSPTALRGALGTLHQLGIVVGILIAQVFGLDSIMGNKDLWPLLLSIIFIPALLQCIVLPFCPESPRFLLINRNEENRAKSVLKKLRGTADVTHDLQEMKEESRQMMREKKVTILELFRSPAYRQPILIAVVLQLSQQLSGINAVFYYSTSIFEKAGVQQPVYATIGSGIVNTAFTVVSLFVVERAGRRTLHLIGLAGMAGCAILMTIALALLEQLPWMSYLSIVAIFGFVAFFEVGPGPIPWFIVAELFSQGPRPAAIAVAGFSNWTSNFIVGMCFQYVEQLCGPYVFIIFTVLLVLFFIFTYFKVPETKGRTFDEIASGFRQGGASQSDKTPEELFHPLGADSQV

## Nc1ncc(-c2ccsc2)c2ccc(-c3cnc[nH]3)cc12
[1]
  inhibition: 1.46%
[2]
  inhibition: 0.14%
[3]
  inhibition: -0.37%

## Clc1ccc2c(NCCc3ccccc3)ccnc2c1
[1]
  inhibition: 4.51%
[2]
  inhibition: 4.33%
[3]
  inhibition: 2.56%

## O=C(Nc1ccc(Cl)c(C(F)(F)F)c1)c1ccc(Cl)c([N+](=O)[O-])c1
[1]
  inhibition: 6.41%
[2]
  inhibition: 3.41%
[3]
  inhibition: 0.08%

## Cc1nc2ccccn2c1C1(O)C(=O)Nc2c(Cl)cc(Cl)cc21 (stereo unspecified)
[1]
  inhibition: 5.72%
[2]
  inhibition: 4.95%
[3]
  inhibition: 2.71%

## O=C(NC(c1ccccc1)c1ccccc1)C(c1cc2ccccc2o1)N1CCN(C(c2ccccc2)c2ccccc2)CC1 (stereo unspecified)
[1]
  inhibition: 4.42%
[2]
  inhibition: 2.92%
[3]
  inhibition: 0.24%

## COc1ccc(N2CCN(CCCCNC(=O)c3ccc(NC(=O)c4cc(Cl)cc(Cl)c4)cc3)CC2)c(OC)c1
[1]
  inhibition: 2.07%
[2]
  inhibition: 3.87%
[3]
  inhibition: 3.2%

## O=S(=O)(c1cc(Cl)sc1Cl)N(CCC(O)(C(F)(F)F)C(F)(F)F)Cc1cccc(O)c1
[1]
  inhibition: 0.79%
[2]
  inhibition: 0.45%
[3]
  inhibition: 2.62%

## COc1cc2c(cc1C(F)(F)F)N(C(=O)Nc1cc(F)cc(-c3cncnc3)c1)CC2
[1]
  inhibition: 11.6%
[2]
  inhibition: 1.94%
[3]
  inhibition: 0.07%

## COc1ccc2nccc([C@@H](O)CN3CCC(NC(=O)c4cc5ccccc5[nH]4)CC3)c2c1
[1]
  inhibition: 36%
[2]
  inhibition: 55.7%
[3]
  inhibition: 38.7%

## Cc1ncccc1C(=O)Nc1ccc(-c2cccc(-c3nc4cccc(C)c4[nH]3)c2)cc1
[1]
  inhibition: 0.98%
[2]
  inhibition: 0.96%
[3]
  inhibition: 3.38%

## COc1ccc(NCc2cccc(-c3cccc(CNCCc4ccccc4)c3)c2)cc1
[1]
  inhibition: 0%
[2]
  inhibition: 0.51%
[3]
  inhibition: -1.32%

## CCn1c(Cc2ccccc2)nnc1SCC(=O)N1c2ccccc2Sc2ccccc21
[1]
  inhibition: 4.01%
[2]
  inhibition: 3.52%
[3]
  inhibition: 2.39%

## O=C1COC2(CN1C1CCN(Cc3ccc(O)cc3Cl)C1)c1ccccc1-c1ccccc12 (stereo unspecified)
[1]
  inhibition: 2.42%
[2]
  inhibition: 2.74%
[3]
  inhibition: 1.29%

## Nc1nc(Cc2ccc(Cl)cc2)nc(Cc2ccc(Cl)cc2)n1
[1]
  inhibition: -3.43%
[2]
  inhibition: -1.17%
[3]
  inhibition: 5.85%

## COc1cc2nc(Nc3ccc4c(cnn4Cc4ccccc4)c3)nc(Nc3ccc4c(cnn4Cc4ccccc4)c3)c2cc1OC
[1]
  inhibition: 2.6%
[2]
  inhibition: 2.44%
[3]
  inhibition: 0.51%

## CCC[C@@H](/C=N/N(C)C(=O)OC(C)(C)C)NC(=O)[C@H](CC(C)C)NC(=O)c1cc2cccc(OC)c2o1
[1]
  inhibition: 3.02%
[2]
  inhibition: 3.92%
[3]
  inhibition: 0.27%

## CC(C)(C)OC(=O)N1CCN(c2ccccc2NC(=O)c2cccc(C(F)(F)F)c2Oc2ccc(F)cc2)CC1
[1]
  inhibition: -1.41%
[2]
  inhibition: 0.7%
[3]
  inhibition: 0.52%

## CCN(CC)CCN(Cc1ccc(-c2ccc(C(F)(F)F)cc2)cc1)C(=O)Cn1cc(Cc2cnn(C)c2)c(=O)nc1/C=C/c1cccc(F)c1F
[1]
  inhibition: 3.81%
[2]
  inhibition: 4.43%
[3]
  inhibition: 2.54%

## O=C(Nc1cccc(-c2cccc(-c3nc4cc(C(F)(F)F)ccc4[nH]3)c2)c1)c1ccoc1
[1]
  inhibition: 10.4%
[2]
  inhibition: 10.1%
[3]
  inhibition: 8.15%

## Cc1cc(N/N=C/c2cccc([N+](=O)[O-])c2)c2ccc(F)cc2n1
[1]
  inhibition: 3.46%
[2]
  inhibition: 2.8%
[3]
  inhibition: 0.94%

## CN(C)c1ccc(-c2ccc(C(=O)NC3CCN(Cc4ccc(F)cc4)CC3)s2)cc1
[1]
  inhibition: 5.83%
[2]
  inhibition: -1.68%
[3]
  inhibition: 3.76%

## Cc1ccc(Sc2ccc(NC(=O)CN3CCN(C(=O)c4ccco4)CC3)cc2)cc1C
[1]
  inhibition: 9.84%
[2]
  inhibition: 9.65%
[3]
  inhibition: 6.7%

## O=C(Nc1cccc(OCCN2CCCC2)c1)Nc1ccc(Cl)c(Cl)c1
[1]
  inhibition: 1.92%
[2]
  inhibition: 2.15%
[3]
  inhibition: 4.58%

## Fc1cccc(COc2ccc(-n3ccc4c(NCCCn5ccnc5)ncnc43)cc2Cl)n1
[1]
  inhibition: 1.74%
[2]
  inhibition: 2.45%
[3]
  inhibition: 1.59%

## CNS(=O)(=O)CCNCc1ccc(-c2ccc3ncnc(Nc4ccc(OCc5ccccc5)cc4)c3c2)o1
[1]
  inhibition: 6.09%
[2]
  inhibition: 6.17%
[3]
  inhibition: 3.83%

## c1ccc(-c2nc(NC3CCCCC3)cc(C3CC3)n2)nc1
[1]
  inhibition: 1.84%
[2]
  inhibition: 1.91%
[3]
  inhibition: 1.62%

## O=C(NCCCCN1CCC(c2ccc3c(c2OCCO)CCCC3)CC1)c1sc(-c2ccc(C(F)(F)F)cc2)nc1CO
[1]
  inhibition: 3.31%
[2]
  inhibition: 2.17%
[3]
  inhibition: 3.21%

## O=C(Nc1ccc(C(F)(F)F)cc1)Nc1ccccc1N1CCNCC1
[1]
  inhibition: 2.1%
[2]
  inhibition: 1.1%
[3]
  inhibition: 6.58%

## Oc1cc(NC[C@@H]2CCC[C@@H]2NCc2ccc(Cl)c(Cl)c2)nc2ccccc12
[1]
  inhibition: 9.21%
[2]
  inhibition: 8.79%
[3]
  inhibition: 7.45%

## c1ccc(CN2CCC(NCc3ccc(-c4ccc(CNC5CCCC5)cc4)cc3)CC2)cc1
[1]
  inhibition: 1.73%
[2]
  inhibition: 1.09%
[3]
  inhibition: 0.48%

## Cc1cc2c(cc1C(F)(F)F)N(C(=O)Nc1cc(OCCN(C(C)C)C(C)C)cc(C(F)(F)F)c1)CC2
[1]
  inhibition: 10.4%
[2]
  inhibition: 9.23%
[3]
  inhibition: 6.19%

## C/C=C/COc1ccc(-c2c(C)[nH]c(C)c(Cl)c2=O)cc1
[1]
  inhibition: 4.66%
[2]
  inhibition: 6.53%
[3]
  inhibition: 4.16%
